ST2 inh = inhibitors of human ST2 (IL1RL1) binding to IL-33, primary screen, biochemical, AlphaLISA. Interleukin-1 receptor-like 1 (Homo sapiens), Q01638. AlphaLISA ST2-Fc/biotin-IL-33 interaction, 1 h. inhibition, % for hits at 17 µM. 78,000 tested, 2.3% active; in the data active = inhibition above about 30%
Target sequence (Q01638 whole entry, looked up): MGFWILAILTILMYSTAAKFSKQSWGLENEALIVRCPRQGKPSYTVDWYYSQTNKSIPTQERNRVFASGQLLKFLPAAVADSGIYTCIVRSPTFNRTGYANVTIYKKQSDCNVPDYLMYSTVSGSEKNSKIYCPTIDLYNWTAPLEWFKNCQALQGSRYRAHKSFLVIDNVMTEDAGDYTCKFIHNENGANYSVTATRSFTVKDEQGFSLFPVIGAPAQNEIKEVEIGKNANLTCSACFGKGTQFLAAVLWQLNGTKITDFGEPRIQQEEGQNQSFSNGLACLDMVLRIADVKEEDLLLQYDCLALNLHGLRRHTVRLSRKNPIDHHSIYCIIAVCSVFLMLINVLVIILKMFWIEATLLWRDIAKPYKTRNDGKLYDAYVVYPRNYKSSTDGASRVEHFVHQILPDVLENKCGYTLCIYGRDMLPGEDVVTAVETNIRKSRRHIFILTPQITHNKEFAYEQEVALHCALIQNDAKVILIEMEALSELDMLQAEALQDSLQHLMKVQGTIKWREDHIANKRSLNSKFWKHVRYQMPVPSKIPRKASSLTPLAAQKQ
Numbers stand for hits; ! = a repeat was not active. Many of the other results were omitted from the sample, so hits are more common in it than they were.

For COc1cc(NC(=S)N[C@H]2CO[C@H]3[C@@H]2OC[C@@H]3n2nnnc2Oc2ccc3c(c2)OCO3)cc(OC)c1 the results were ST2 inh inactive.
For O=C1N=C(N2CCOCC2)S/C1=C/c1ccc(Cl)cc1 the results were ST2 inh inactive.
`CC1=NN(c2cccc(F)c2)C(=O)/C1=C/c1ccc(N(C)C)cc1` gave ST2 inh inactive.
Screening CC(C)Cn1cc(C(=O)NC2CC2)c2c3ccccc3n(C)c2c1=O returned ST2 inh inactive.
Screening Cc1cccc(C)c1NC(=O)c1ccco1 returned ST2 inh inactive.
O=[N+]([O-])c1cc(C(F)(F)F)ccc1N1CCN(CCOc2nonc2-c2ccccc2)CC1 was read as ST2 inh 45%.
CNC(=O)CN1C(=O)/C(=C/c2ccccc2F)Sc2ccccc21 was read as ST2 inh inactive.
`CCOc1cc2c(cc1OCC)C1C(C(=O)NCCC(C)C)c3ccccc3C(=O)N1CC2` (stereo not given) gave ST2 inh inactive.
For COc1ccc(/C=c2/sc3nc(-c4ccc(Cl)cc4)nn3c2=O)c(OC)c1 the results were ST2 inh inactive.
Cc1cc(C)cc(N(C(=O)c2ccc(C)c(C)c2)C2C=CS(=O)(=O)C2)c1 (stereo not given) was read as ST2 inh inactive.
Screening CCc1ccc(S(=O)(=O)N=C2C=CC(=O)c3ccccc32)cc1 returned ST2 inh 49%.
O=C(CC(c1ccccc1)c1ccccc1F)N1CCCO1 (stereo not given) was read as ST2 inh inactive.
`COc1ccc(-c2ccc(/C=C3/C(=O)NN(c4ccc(C)c(Cl)c4)C3=O)o2)c([N+](=O)[O-])c1` gave ST2 inh 41%.
`CC(c1ccccn1)N(C)Cc1cn[nH]c1C(=O)O` (stereo not given) gave ST2 inh inactive.
For O=C(Nn1cnnc1)c1ccc(C(=O)Nn2cnnc2)cc1 the results were ST2 inh inactive.
CC1=CC(C)(C)N(C(=O)C(C)N2C(=O)c3ccccc3C2=O)c2cc(C)c(C)cc21 (stereo not given) was read as ST2 inh inactive.
For O=S(=O)(Nc1ccc(S(=O)(=O)Nc2ccc(Cl)cc2)cc1)c1ccccc1 the results were ST2 inh inactive.
Screening Cc1ccnc(NC(=O)c2cccc(I)c2)c1 returned ST2 inh inactive.
Cc1ccc(CN2C(=O)CSc3ccc(C(=O)NC4CCCCC4C)cc32)cc1 (stereo not given) was read as ST2 inh inactive.
`Cc1nnc(-c2cccc(-c3cc(F)c4c(c3)CC(CN)O4)c2)s1` (stereo not given) gave ST2 inh inactive.
CC(C)CC(C(=O)Nc1cccc(Cl)c1)N1C(=O)c2ccccc2C1=O (stereo not given) was read as ST2 inh inactive.
Screening CCn1c(=O)n(-c2ccc(C)c(C)c2)c2nc(-c3ccco3)nc(C(N)=O)c21 returned ST2 inh inactive.
For C=CCc1c(C)nc2nc(SCC(=O)NCCc3ccccc3)nn2c1C the results were ST2 inh inactive.
`Cc1cc(C)c(C#N)c(SCC(=O)c2ccc(F)cc2)n1` gave ST2 inh inactive.
Cc1cccc(-n2ncc3c(Nc4ccc(F)cc4)ncnc32)c1 was read as ST2 inh inactive.
Screening O=C1C(=Cc2cccn2-c2ccccc2)C(=O)c2ccccc21 returned ST2 inh 31%.
`Cc1ccc(-n2nc3c(c2NC(=O)c2ccco2)CSC3)c(C)c1` gave ST2 inh inactive.
For COc1ccc(Oc2nc3c(c(=O)n(Cc4ccccc4)c(=O)n3C)n2C)cc1 the results were ST2 inh 35%.
`c1ccc(C2Oc3ccccc3C3CC(c4cccs4)=NN32)cc1` (stereo not given) gave ST2 inh 34%.
`CC(=O)N(c1ccc2oc3c(c2c1)CCCC3)S(=O)(=O)c1cc([N+](=O)[O-])ccc1C` gave ST2 inh inactive.
COc1cc(OC2OC(COC3OCC(O)(CO)C3O)C(O)C(O)C2O)c2c(-c3ccc(O)c(O)c3)cc(=O)oc2c1 (stereo not given) was read as ST2 inh 33.0%.
Screening Cc1ccc2c(c1)c1c(n2CCC#N)CCN(C)C1 returned ST2 inh 42%.
`CCOC(=O)c1ccc(NC(=O)C2CCN(c3ccc(-c4cccs4)nn3)CC2)cc1` gave ST2 inh inactive.
For CCOc1ccc(NC(=O)c2c(-c3ccccc3)noc2C)c([N+](=O)[O-])c1 the results were ST2 inh 38%.
For Cc1c(N=Cc2ccccc2O)c(=O)n(-c2ccccc2)n1C the results were ST2 inh inactive.
`O=C1Nc2ccccc2C(O)(C(=O)NCCCN2CCCCC2)N1c1ccc(Cl)c(Cl)c1` (stereo not given) gave ST2 inh inactive.
Screening Cc1ccc2nc(-c3ccc(N)cc3O)oc2c1 returned ST2 inh 34.0%.
Screening Cc1ccc(-n2nc3ccc(NC(=O)c4ccccc4F)cc3n2)cc1 returned ST2 inh inactive.
Screening CCN(CC)CCNC(=O)C1c2cc(OC)c(OC)cc2C(=O)N(C)C1c1ccc(OC)cc1 (stereo not given) returned ST2 inh inactive.
Screening Cc1ccc(N=Cc2nc(-c3ccccc3F)oc2O)c([N+](=O)[O-])c1 returned ST2 inh 34%.
`Cc1ccc(O)c(C2N(Cc3ccccc3O)CCN2Cc2ccccc2O)c1` gave ST2 inh inactive.
For CNC(=O)c1ccc(CNC(=O)c2cccc(-c3ccccc3OC)c2)o1 the results were ST2 inh inactive.
O=C1C=CC(=NOS(=O)(=O)c2ccc(Cl)cc2)C=C1 was read as ST2 inh 48%.
For CCN(C(=O)c1cc2cc3ccc(OC)cc3nc2s1)c1cc(OC)ccc1OC the results were ST2 inh 31.0%.
For COc1cc(CN2CCN(c3ccc([N+](=O)[O-])cc3)CC2)ccc1O the results were ST2 inh inactive.
For O=C1CCCC2=C1C(c1cccc(OCc3ccc(C(=O)O)cc3)c1)C1=C(CCCC1=O)O2 the results were ST2 inh inactive.
For COc1cc(N2CCC(O)(CN3CCCC3)CC2)ncn1 the results were ST2 inh inactive.
Screening COc1ccc(C2SCCN2S(=O)(=O)c2ccc(I)cc2)cc1 (stereo not given) returned ST2 inh inactive.
`CCOCC(=O)Nc1c(C(=O)Nc2ccc(F)cc2)oc2ccccc12` gave ST2 inh inactive.
Screening CC(C)NC(=O)N1C[C@@H]2C[C@H](C1)c1ccc(-c3ccccc3CN3CCOCC3)c(=O)n1C2 returned ST2 inh inactive.
`CC1(C)CC(=O)C2=C(C1)Nc1cc(C(=O)c3ccccc3)ccc1NC2c1cccs1` (stereo not given) gave ST2 inh inactive.
`Cc1[nH]nc(NN)c1Cl` gave ST2 inh 55%.
For Cn1c(Br)nc2c1c(=O)n(Cc1ccccc1)c(=O)n2C the results were ST2 inh inactive.
CCOC(=O)N1CCN(C(=O)c2ccc(N3CCC(NCCc4ccncc4)CC3)cc2)CC1 was read as ST2 inh inactive.
Screening Cc1cc2c(c(=O)o1)C(c1ccccc1OCc1ccccc1Cl)C(C#N)=C(N)O2 (stereo not given) returned ST2 inh inactive.
COc1ccc(C(=O)Oc2cc3c(C)cc(=O)oc3cc2Cl)cc1OC was read as ST2 inh inactive.
`CCN(CC)S(=O)(=O)c1ccc(C(=O)N2CCN=C2SCc2ccc(Cl)cc2)cc1` gave ST2 inh inactive.
For CC(=O)Nc1ccc(S(=O)(=O)Nc2ccccc2Cl)cc1 the results were ST2 inh inactive.
CC1(C)CCN2CCC(C)(C)c3c(O)ccc1c32 was read as ST2 inh 73.0%.
`CN(Cc1ccccc1)Cc1nc2c(c(=O)n(C)c(=O)n2C)n1Cc1ccc(Cl)cc1Cl` gave ST2 inh inactive.
O=C(C1CCCC1)N1CCN=C1SCc1ccc(Br)cc1 was read as ST2 inh inactive.
Screening N#CC1=C(SCC(=O)Nc2ccc(Br)cc2)NC(=O)C(C#N)C12CCCCC2 (stereo not given) returned ST2 inh inactive.
Screening O=C(O)c1cccc(NC(=O)c2cccc(S(=O)(=O)Nc3ccc(Cl)cc3)c2)c1 returned ST2 inh inactive.
